Compound activity (PubChem)
The list is not random: actives were taken first. Their share in the collection is about 3.5%.
M1 PAM: human CHRM1 positive allosteric modulation; AID 588819; activation, % at 3 µM; hit rate 0.088% among 360,000; CHO-K1 hM1, Fluo-8 calcium fluorescence, ACh EC20; 0% = ACh EC20, 100% = maximal ACh; in the data active means activation above about 19%, passing the limit was not always enough
Target sequence (P11229 whole entry, looked up): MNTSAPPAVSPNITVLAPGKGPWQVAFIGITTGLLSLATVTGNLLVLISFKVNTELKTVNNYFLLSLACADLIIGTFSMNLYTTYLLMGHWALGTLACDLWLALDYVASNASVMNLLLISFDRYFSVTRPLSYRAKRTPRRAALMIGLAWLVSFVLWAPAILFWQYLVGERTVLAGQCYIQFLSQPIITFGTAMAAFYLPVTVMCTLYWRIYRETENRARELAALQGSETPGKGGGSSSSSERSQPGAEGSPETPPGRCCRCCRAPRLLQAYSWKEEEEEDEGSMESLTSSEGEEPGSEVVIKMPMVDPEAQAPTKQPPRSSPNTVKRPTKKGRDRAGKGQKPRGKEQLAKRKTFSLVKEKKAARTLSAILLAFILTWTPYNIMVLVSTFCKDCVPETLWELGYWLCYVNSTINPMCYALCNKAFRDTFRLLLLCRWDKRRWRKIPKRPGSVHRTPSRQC
CHRM1 agonist: agonists of human M1 muscarinic receptor; P11229; CHO-K1 hM1, Fluo-8 calcium fluorescence, agonist mode; 0% DMSO, 100% acetylcholine EC100; activation, % at 3 µM; hit rate 0.33% among 360,000;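 active means activation above the run's mean compound activation plus 3 SD, cut at about 16% in these data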;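 further: peak over basal fluorescence ratio within a 140 s kinetic read after compound addition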
ATG4B inhibitor: blocks human ATG4B protease cleavage of LC3 substrate; Q9Y4P1; ATG4B cleavage of LC3-PLA2, NBD-HPC fluorescence, 1 h; inhibition, % at 8.33 µM; hit rate 0.51% among 340,000; AID 504462; in the data active means inhibition above about 40%
M1 antag: antagonists of human M1 muscarinic receptor; P11229; CHO-K1 hM1, Fluo-8 calcium fluorescence, ACh EC80 antagonist; inhibition, % at 3 µM; hit rate 1.3% among 360,000; AID 588852;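 active means percent inhibition above its own plate's cutoff, namely the mean of that plate's compound wells plus 3 SD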;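 further: peak over basal fluorescence ratio during 140 s after agonist addition; 0% = ACh EC80 plus DMSO and 100% = DMSO alone without agonist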
SKN-1 inh: blocks SKN-1 activity in C. elegans. C. elegans VP596 Pgst-4::GFP/RFP ratio, acrylamide-induced, 24 h. inhibition, % at 21.8 µM. hit rate 0.49% among 360,000. AID 624304;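 active means interference check ratio from 0.5 to 1.5 plus GFP to RFP signal ratio inhibition reaching or exceeding a fixed threshold, cut at about 30% in these data, passing the limit was not always enough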
Myeloid diff 2: compounds promoting myeloid differentiation | hit rate 1% among 360,000 | ER-HoxA9 myeloid progenitors, lysozyme-GFP differentiation, flow cytometry | calls only at 10 µM | AID 624256;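 active means normalized GFP-positive differentiation at or above the plate's own cutoff, the solvent-only control mean plus 3 SD; inconclusive means no clear call, values can overlap the other calls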;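 further: cells exposed to compound for four days before flow analysis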
* marks the source's active call; other numbers are inactive results; i = inactive; ? = inconclusive; / = no result shown; + = active, no number.

SMILES	M1 PAM	CHRM1 agonist	ATG4B inhibitor	M1 antag	SKN-1 inh	Myeloid diff 2
CCc1noc(C)c1C(=O)N1CCN(S(=O)(=O)c2cccs2)CC1	-4	-8	1	21	17	i
CC1CCC(C(C)C)C(OC(=O)C[n+]2cc(-c3ccc(Cl)cc3)n3c2CCCCC3)C1 (stereo not drawn)	-35	-14	25	75*	3	i
CN(C)c1ccc(S(=O)(=O)NCC(=O)NCc2ccccc2)cc1[N+](=O)[O-]	9	-7	-1	-3	-6	i
O=S(=O)(c1ccc(F)c(F)c1)N1CCCCCCC1	-4	-9	/	2	10	i
COC(=O)[C@H](Cc1ccccc1)NC(=O)NCCC1=CCCCC1	-29	-11	-3	39*	14	i
O=C1C2CSCN2C(=O)CN1CCCN1CCN(C(c2ccccc2)c2ccccc2)CC1 (stereo not drawn)	-26	-9	-15	62*	8	i
O=C(c1cccc(Cl)c1)N(Cc1cccs1)C1CCS(=O)(=O)C1 (stereo not drawn)	3	-2	1	-6	36*	i
COc1ccc(CN2CCCC(C(=O)Nc3cccc(-n4cccn4)c3)C2)cc1 (stereo not drawn)	-15	-3	-12	16	0	i
CN(C)c1ccc(/C=N/NC(=O)CNC(=O)c2ccncc2)cc1	-3	-3	6	-8	-5	i
CC1CCN(C(=O)c2ccc3c(c2NCCO)C(=O)c2ccccc2C3=O)CC1	-4	2	12	5	11	i
Cc1ccc(CN=C2NC(=O)C(CC(=O)NCCc3ccccc3)S2)cc1 (stereo not drawn)	6	-6	/	-9	12	i
COc1ccc(-c2noc(Cn3cc(S(=O)(=O)N4CCCC4)ccc3=O)n2)cc1	-2	-3	-6	3	14	i
O=C(NCCc1nc2ccccc2[nH]1)c1ccc(Cl)c([N+](=O)[O-])c1	-27	-8	-3	29*	0	i
O=C1NN=C2CCCCCCC12 (stereo not drawn)	-29	-7	/	98*	17	i
Cc1nc(NC(=O)COC(=O)CCc2ccccc2)c(Cl)cc1Cl	25*	2	12	-14	-5	i
CCCN1C(=O)/C(=C/c2c(N3CCNC(=O)C3CC(=O)OCC)nc3c(C)cccn3c2=O)SC1=S (stereo not drawn)	-17	13	-23	39*	37	+
COc1ccc(NC(=O)C2Cc3c(-c4ccc5c(c4)OCO5)ccnc3O2)cc1 (stereo not drawn)	1	-4	/	-9	4	+
CCOC(=O)/C(=C/C=C1\Sc2cc(OCC)c(OCC)cc2N1CC)C(C)=O	-21	70*	-46	27	-8	+
Brc1ccc2c(c1)OCCOCCOc1cc(Br)ccc1OCCOCCOCCO2	-21	-3	-2	39*	7	?
CCOc1ccc2nc(NC(=S)N(C)C)sc2c1	7	-4	-5	-1	3	+
CCC(=O)N1CCN(c2nc3ccc(Br)cc3s2)CC1	5	-1	2	1	43*	i
COc1ccc(NS(=O)(=O)c2ccc(C(=O)N3CCC(C)CC3)cc2)cc1	-17	36*	8	18	7	i
CCN(CC)CCOC(=O)c1cc(Cl)c(N)cc1OC	0	-7	4	-22	4	i
CCC(=O)N1CCN(c2ccc(NC(=O)COc3cccc(C)c3C)cc2)CC1	-9	-5	1	16	-1	/
CC1CN(CCCCOc2cccc(Oc3ccccc3)c2)CC(C)O1 (stereo not drawn)	-24	-7	-4	29*	3	i
SMILES	M1 PAM	CHRM1 agonist	ATG4B inhibitor	M1 antag	SKN-1 inh	Myeloid diff 2
O=C(Cc1cccc2ccccc12)Nc1ccccc1Br	5	-4	-2	-10	-4	i
CCn1c(CCC(=O)Nc2nc3c(s2)CCCC3)nc2cc(S(=O)(=O)N(C)C)ccc21	8	-3	-31	-16	54*	i
CC(=NCc1cccc(Cl)c1)c1nc(-c2ccco2)oc1O	4	-13	5	2	13	+
CC(=O)c1ccc(N2CCN(C3CCC(C(C)(C)C)CC3)CC2)cc1 (stereo not drawn)	-22	-11	-11	39*	-3	i
c1ccc(OCCOCCN2CCc3ccccc3C2)cc1	-3	-10	-9	2	-3	i
Cc1cc(C)c2c(c1)/C(=N\N=c1\sc3ccccc3n1C)C(=O)N2	-1	-3	-1	-8	-4	+
Cc1ccc(S(=O)(=O)N2C[C@@H](C)[C@]3(C2)[C@H](O)[C@H](OC(=O)Nc2cccs2)C[C@H]2C(=O)N(c4ccccc4)C(=O)[C@H]23)cc1	9	-3	/	-19	-11	i
Cc1noc(C)c1CCC(=O)Nc1cc(Cl)ccc1C(=O)O	5	-3	/	-15	-11	i
Cc1ccc(OCC(=O)NNC(=O)c2ccc(F)c(S(=O)(=O)N3CCOCC3)c2)cc1C	-8	-2	/	16	21	i
CC(/C=N/N1CCN(Cc2ccccc2)CC1)=C\c1ccccc1	3	-6	18	2	62*	i
COc1cccc(/C=c2\s/c(=C/C(=O)c3ccc(C)cc3)[nH]c2=O)c1OC	10	-6	33	-8	5	i
C#Cc1cccc(-n2nnc(C(=O)OC)c2-c2ccccc2)c1	5	-2	0	-9	38*	i
Cc1ccc(/C(N)=N/OC(=O)c2ccc(Cl)cc2Cl)cc1	6	-5	14	-1	0	+
CC1(NC(=S)Nc2ccc(NC(=S)NC3(C)CCS(=O)(=O)C3)cc2)CCS(=O)(=O)C1 (stereo not drawn)	6	17*	-1	-7	2	i
CCN(CC)CCCn1c(C)cc2c(c1=O)C(c1cc(OC)c(OC)cc1OC)C(C#N)=C(N)O2 (stereo not drawn)	-11	-5	-6	25	10	i
Cc1ccc(CSCC(=O)Nc2cc(S(=O)(=O)N3CCOCC3)ccc2OC(C)C)cc1	1	-5	-4	-15	0	i
CN(C)CCC#CC1(O)c2ccccc2-c2ccccc21	-29	-9	5	66*	7	i
CC(C)(C)N1[C@@H](CC(=O)O)c2cc(C(F)(F)F)ccc2S1(=O)=O	3	-3	3	-1	18	i
COc1ccc(N2CCN(C(=O)C3Cc4ccccc4CN3C(=O)c3ccccc3)CC2)cc1 (stereo not drawn)	1	-7	-4	8	-3	+
CCC(C)N(C(=O)Cn1c(Cl)nc2c1c(=O)n(C)c(=O)n2C)C1CCS(=O)(=O)C1 (stereo not drawn)	1	2	-2	-5	0	i
CN(C)CCC(Oc1ccccc1OCc1ccccc1)c1ccccc1 (stereo not drawn)	-21	1	12	46*	1	i
